Measured values: paper PMC7862700, “An all-to-all approach to the identification of sequence-specific readers for epigenetic DNA modifications on cytosine”

Columns and labels:
Experiment in all cases: DAPPL (digital affinity profiling via proximity ligation, sequencing); 10 mM Tris-HCl pH 7.5, 50 mM NaCl, 1 mM DTT, 4% glycerol, room temperature, 30 min; GST-TFs on glutathione beads, 16-mer random dsDNA library, 0.1% formaldehyde crosslink after washing; high values mean tight binding
Details in all cases: protein: recombinant; tags: N-terminal GST; dsDNA, one strand shown
[1] = target: T1, FLI1 (Homo sapiens, UniProt Q01543 1-452)
T1 sequence: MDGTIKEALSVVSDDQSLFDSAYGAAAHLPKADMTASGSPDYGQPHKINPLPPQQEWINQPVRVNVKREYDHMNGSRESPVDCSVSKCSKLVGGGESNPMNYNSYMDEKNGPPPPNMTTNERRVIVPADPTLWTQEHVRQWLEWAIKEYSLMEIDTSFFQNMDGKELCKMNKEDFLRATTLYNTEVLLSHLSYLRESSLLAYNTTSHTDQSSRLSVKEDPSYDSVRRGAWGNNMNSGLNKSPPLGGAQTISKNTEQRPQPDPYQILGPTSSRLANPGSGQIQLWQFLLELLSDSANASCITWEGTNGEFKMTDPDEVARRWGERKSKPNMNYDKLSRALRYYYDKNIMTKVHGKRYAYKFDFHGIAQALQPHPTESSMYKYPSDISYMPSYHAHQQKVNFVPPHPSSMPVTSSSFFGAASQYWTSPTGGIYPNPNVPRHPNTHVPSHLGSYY
How it was run: (§1)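 Human transcription factors fused to GST were expressed in yeast, captured on glutathione beads, given DNA barcodes and pooled with a GST-only negative control. Pools were incubated with 200 nmole of a 16-mer random double-stranded DNA library in Tris/NaCl/DTT/glycerol buffer at room temperature for 30 min. They were then washed, crosslinked with 0.1% formaldehyde, proximity-ligated (BsaI/T4 ligase, 1 h, 37 °C), PCR-amplified and sequenced on an Illumina NextSeq500. Binding signal is each 6-mer's read frequency for a factor divided by its frequency for the GST control.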

[2] = target: T2, ELK1 (Homo sapiens, UniProt P19419 1-428)
T2 sequence: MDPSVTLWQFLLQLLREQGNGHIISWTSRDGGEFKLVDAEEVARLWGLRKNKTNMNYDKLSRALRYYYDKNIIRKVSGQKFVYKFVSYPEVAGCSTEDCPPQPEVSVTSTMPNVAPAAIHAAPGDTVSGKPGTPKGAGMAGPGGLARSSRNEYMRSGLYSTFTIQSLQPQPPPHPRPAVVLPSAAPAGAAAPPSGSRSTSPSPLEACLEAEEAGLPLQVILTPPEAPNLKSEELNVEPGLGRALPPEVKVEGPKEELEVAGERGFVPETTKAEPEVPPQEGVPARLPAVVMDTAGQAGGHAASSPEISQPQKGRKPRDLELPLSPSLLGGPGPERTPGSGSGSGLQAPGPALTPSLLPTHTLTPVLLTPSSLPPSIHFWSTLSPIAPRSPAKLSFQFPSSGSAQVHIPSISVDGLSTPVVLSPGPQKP
How it was run: as §1

[3] = target: T3, GABPA (Homo sapiens, UniProt Q06546 1-454)
T3 sequence: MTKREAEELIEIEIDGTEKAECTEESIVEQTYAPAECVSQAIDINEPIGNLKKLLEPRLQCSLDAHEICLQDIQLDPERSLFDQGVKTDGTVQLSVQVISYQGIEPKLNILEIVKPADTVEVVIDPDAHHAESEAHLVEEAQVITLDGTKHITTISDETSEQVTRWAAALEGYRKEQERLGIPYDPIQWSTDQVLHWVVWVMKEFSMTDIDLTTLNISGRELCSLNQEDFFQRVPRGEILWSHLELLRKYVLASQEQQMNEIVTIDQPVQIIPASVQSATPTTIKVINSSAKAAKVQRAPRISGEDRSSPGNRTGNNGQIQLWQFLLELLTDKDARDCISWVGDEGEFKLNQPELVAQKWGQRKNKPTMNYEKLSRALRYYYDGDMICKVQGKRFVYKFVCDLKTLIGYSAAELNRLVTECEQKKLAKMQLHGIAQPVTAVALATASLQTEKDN
How it was run: as §1

[4] = target: T4, ERG (Homo sapiens, UniProt P11308 1-479)
T4 sequence: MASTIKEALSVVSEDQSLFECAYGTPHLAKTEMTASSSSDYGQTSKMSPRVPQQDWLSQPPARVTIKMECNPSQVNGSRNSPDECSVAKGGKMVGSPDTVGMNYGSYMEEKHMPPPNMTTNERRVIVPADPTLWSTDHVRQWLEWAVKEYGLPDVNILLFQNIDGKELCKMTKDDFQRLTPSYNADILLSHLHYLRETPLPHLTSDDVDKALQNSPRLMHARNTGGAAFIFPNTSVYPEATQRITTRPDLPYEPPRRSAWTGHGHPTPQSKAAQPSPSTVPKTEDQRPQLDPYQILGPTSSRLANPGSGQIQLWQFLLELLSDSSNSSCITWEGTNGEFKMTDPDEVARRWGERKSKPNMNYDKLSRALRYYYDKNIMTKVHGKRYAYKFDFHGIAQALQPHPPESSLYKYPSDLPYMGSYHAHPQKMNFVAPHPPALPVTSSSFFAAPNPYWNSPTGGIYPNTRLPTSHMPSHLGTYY
How it was run: as §1

[5] = target: ELF1 (Homo sapiens, UniProt P32519 1-619)
How it was run: as §1

[6] = target: T5, EHF (Homo sapiens, UniProt Q9NZC4 1-300)
T5 sequence: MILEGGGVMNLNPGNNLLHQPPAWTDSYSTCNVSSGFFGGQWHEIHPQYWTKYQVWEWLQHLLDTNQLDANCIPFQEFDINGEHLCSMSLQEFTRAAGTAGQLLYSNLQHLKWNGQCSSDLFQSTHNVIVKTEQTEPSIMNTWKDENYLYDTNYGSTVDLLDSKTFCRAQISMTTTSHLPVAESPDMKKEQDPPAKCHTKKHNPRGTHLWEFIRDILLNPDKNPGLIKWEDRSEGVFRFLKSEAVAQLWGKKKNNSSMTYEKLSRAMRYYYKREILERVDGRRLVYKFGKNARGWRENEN
How it was run: as §1

[7] = target: SPI1 (Homo sapiens, UniProt P17947 1-270)
How it was run: as §1

[8] = target: SPIB (Homo sapiens, UniProt Q01892 1-262)
How it was run: as §1

[9] = target: T6, ELK3 (Homo sapiens, UniProt P41970 1-407)
T6 sequence: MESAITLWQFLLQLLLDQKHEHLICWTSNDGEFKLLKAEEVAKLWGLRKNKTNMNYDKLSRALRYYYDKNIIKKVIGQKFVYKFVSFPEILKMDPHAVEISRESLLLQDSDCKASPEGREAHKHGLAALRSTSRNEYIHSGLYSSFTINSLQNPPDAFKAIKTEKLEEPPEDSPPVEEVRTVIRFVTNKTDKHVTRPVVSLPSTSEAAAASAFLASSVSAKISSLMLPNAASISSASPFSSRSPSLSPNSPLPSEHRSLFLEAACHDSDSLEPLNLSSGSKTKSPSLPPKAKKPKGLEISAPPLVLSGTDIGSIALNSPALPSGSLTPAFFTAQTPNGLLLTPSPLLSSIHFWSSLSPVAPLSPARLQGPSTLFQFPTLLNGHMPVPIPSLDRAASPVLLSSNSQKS
How it was run: as §1

Sequence of ELF1 (P32519 whole entry): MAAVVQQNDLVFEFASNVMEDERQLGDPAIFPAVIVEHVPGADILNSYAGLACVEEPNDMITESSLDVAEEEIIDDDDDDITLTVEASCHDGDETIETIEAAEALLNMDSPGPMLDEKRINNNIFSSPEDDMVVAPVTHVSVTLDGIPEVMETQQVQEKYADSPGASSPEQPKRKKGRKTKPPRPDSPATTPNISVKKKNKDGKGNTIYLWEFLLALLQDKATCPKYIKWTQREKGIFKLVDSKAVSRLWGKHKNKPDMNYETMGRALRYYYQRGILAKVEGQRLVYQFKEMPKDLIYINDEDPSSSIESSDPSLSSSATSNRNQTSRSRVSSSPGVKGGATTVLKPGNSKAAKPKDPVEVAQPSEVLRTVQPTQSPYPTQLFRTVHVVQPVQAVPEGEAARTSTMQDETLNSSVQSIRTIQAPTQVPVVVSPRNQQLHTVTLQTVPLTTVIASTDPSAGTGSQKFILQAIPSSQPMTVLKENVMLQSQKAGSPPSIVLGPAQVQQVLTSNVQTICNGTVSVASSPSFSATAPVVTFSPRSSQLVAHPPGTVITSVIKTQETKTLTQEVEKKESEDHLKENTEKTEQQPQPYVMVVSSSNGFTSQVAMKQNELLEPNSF
Sequence of SPIB (Q01892 whole entry): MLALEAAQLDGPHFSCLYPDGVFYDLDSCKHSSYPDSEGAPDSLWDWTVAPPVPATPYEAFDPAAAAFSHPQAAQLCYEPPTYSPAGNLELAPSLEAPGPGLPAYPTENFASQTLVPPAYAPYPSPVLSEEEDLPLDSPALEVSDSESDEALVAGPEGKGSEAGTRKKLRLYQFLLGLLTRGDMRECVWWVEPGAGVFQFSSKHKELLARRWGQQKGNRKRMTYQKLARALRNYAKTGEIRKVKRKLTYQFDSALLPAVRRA

Sequence	binding signal [1]	binding signal [2]	binding signal [3]	binding signal [4]	binding signal [5]	binding signal [6]	binding signal [7]	binding signal [8]	binding signal [9]
GCACCC	1.21 fold enrichment (6-mer frequency, TF over GST control)	1.25 fold enrichment (6-mer frequency, TF over GST control)	1.25 fold enrichment (6-mer frequency, TF over GST control)	1.17 fold enrichment (6-mer frequency, TF over GST control)	1.16 fold enrichment (6-mer frequency, TF over GST control)	1.01 fold enrichment (6-mer frequency, TF over GST control)	1.18 fold enrichment (6-mer frequency, TF over GST control)	1.2 fold enrichment (6-mer frequency, TF over GST control)	1.14 fold enrichment (6-mer frequency, TF over GST control)
CTGATG	1.75 fold enrichment (6-mer frequency, TF over GST control)	1.65 fold enrichment (6-mer frequency, TF over GST control)	1.7 fold enrichment (6-mer frequency, TF over GST control)	1.43 fold enrichment (6-mer frequency, TF over GST control)	1.6 fold enrichment (6-mer frequency, TF over GST control)	1.59 fold enrichment (6-mer frequency, TF over GST control)	1.63 fold enrichment (6-mer frequency, TF over GST control)	1.7 fold enrichment (6-mer frequency, TF over GST control)	1.5 fold enrichment (6-mer frequency, TF over GST control)
TCTGAC	1.26 fold enrichment (6-mer frequency, TF over GST control)	1.19 fold enrichment (6-mer frequency, TF over GST control)	1.24 fold enrichment (6-mer frequency, TF over GST control)	1.16 fold enrichment (6-mer frequency, TF over GST control)	1.28 fold enrichment (6-mer frequency, TF over GST control)	1.3 fold enrichment (6-mer frequency, TF over GST control)	1.09 fold enrichment (6-mer frequency, TF over GST control)	1.25 fold enrichment (6-mer frequency, TF over GST control)	1.24 fold enrichment (6-mer frequency, TF over GST control)
CTGCCC	1.31 fold enrichment (6-mer frequency, TF over GST control)	1.29 fold enrichment (6-mer frequency, TF over GST control)	1.29 fold enrichment (6-mer frequency, TF over GST control)	1.36 fold enrichment (6-mer frequency, TF over GST control)	1.32 fold enrichment (6-mer frequency, TF over GST control)	1.46 fold enrichment (6-mer frequency, TF over GST control)	1.27 fold enrichment (6-mer frequency, TF over GST control)	1.19 fold enrichment (6-mer frequency, TF over GST control)	1.1 fold enrichment (6-mer frequency, TF over GST control)
AAACGA	1.07 fold enrichment (6-mer frequency, TF over GST control)	1.14 fold enrichment (6-mer frequency, TF over GST control)	1.17 fold enrichment (6-mer frequency, TF over GST control)	1.11 fold enrichment (6-mer frequency, TF over GST control)	1.08 fold enrichment (6-mer frequency, TF over GST control)	1.04 fold enrichment (6-mer frequency, TF over GST control)	1.1 fold enrichment (6-mer frequency, TF over GST control)	1 fold enrichment (6-mer frequency, TF over GST control)	1.14 fold enrichment (6-mer frequency, TF over GST control)
CCGCAA	1.27 fold enrichment (6-mer frequency, TF over GST control)	1.3 fold enrichment (6-mer frequency, TF over GST control)	1.36 fold enrichment (6-mer frequency, TF over GST control)	1.28 fold enrichment (6-mer frequency, TF over GST control)	1.31 fold enrichment (6-mer frequency, TF over GST control)	1.34 fold enrichment (6-mer frequency, TF over GST control)	1.45 fold enrichment (6-mer frequency, TF over GST control)	1.28 fold enrichment (6-mer frequency, TF over GST control)	1.34 fold enrichment (6-mer frequency, TF over GST control)
GGGCTC	1.21 fold enrichment (6-mer frequency, TF over GST control)	1.24 fold enrichment (6-mer frequency, TF over GST control)	1.32 fold enrichment (6-mer frequency, TF over GST control)	1.17 fold enrichment (6-mer frequency, TF over GST control)	1.2 fold enrichment (6-mer frequency, TF over GST control)	1.03 fold enrichment (6-mer frequency, TF over GST control)	1.11 fold enrichment (6-mer frequency, TF over GST control)	1.26 fold enrichment (6-mer frequency, TF over GST control)	1.22 fold enrichment (6-mer frequency, TF over GST control)
TGTATT	1.38 fold enrichment (6-mer frequency, TF over GST control)	1.31 fold enrichment (6-mer frequency, TF over GST control)	1.33 fold enrichment (6-mer frequency, TF over GST control)	1.32 fold enrichment (6-mer frequency, TF over GST control)	1.37 fold enrichment (6-mer frequency, TF over GST control)	1.34 fold enrichment (6-mer frequency, TF over GST control)	1.28 fold enrichment (6-mer frequency, TF over GST control)	1.28 fold enrichment (6-mer frequency, TF over GST control)	1.43 fold enrichment (6-mer frequency, TF over GST control)
